High-throughput results (PubChem BioAssay)
This is a sample that favours compounds with a hit; in the whole collection about 19% have one here.
Pf growth 96h = inhibits malaria parasite growth, 96 h; Potency, µM (top dose mostly 28.7 µM), without a hit: top-dose activity change, negative = inhibition, hits mostly inhibitors; P. falciparum luciferase reporter growth, 96 h; actives 6.9% (n = 320,000); AID 504834; note: potency is the fitted concentration of half-maximal effect; % is set by controls: 0 for no effect and ±100 for the full control effect
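96 h incubation, 37 C, 5% CO2, of luciferase-reporter P. falciparum-infected RBCs (2% hematocrit, 0.05% parasitemia final) with test compounds; endpoint luminescence.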
MARV entry inh = blocks Marburg virus binding to or entry into cells | Potency, µM (highest dose often 37.8 µM), inactives show at the top dose activity change, negative = inhibition, actives largely listed as inhibitors | actives 1.8% (n = 300,000) | Marburg virus pseudotyped entry inhibition, cell reporter | AID 540276; calls by dose curve; tested in HEK293 cells; note: potency is the fitted concentration of half-maximal effect; % is set by controls: 0 for no effect and ±100 for the full control effect
Lassa entry inh = blocks Lassa virus binding to or entry into cells; Potency, µM (series often up to 37.9 µM), without a hit: at the top dose activity change, negative = inhibition, actives largely listed as inhibitors; Lassa virus pseudotype entry inhibition, cell reporter; actives 1.2% (n = 300,000); calls by dose curve; tested in HEK293 cells; note: potency is the fitted concentration of half-maximal effect; % is set by controls: 0 for no effect and ±100 for the full control effect; nearly all actives have a fitted effect of over 50% in size
Cycloheximide cs = counter-screen hit for Shiga toxin inhibitors, cycloheximide; AID 2314; cell reporter, cycloheximide protein synthesis inhibition counterscreen; max response, %; actives 12% (n = 300,000); in the data active = max response mostly above about 13%, no sharp cut-off; inactive = mostly below about 14%; note: read at 38.3 µM for the half of the compounds with a filed dose; 0% is about no effect
Shiga inhibitor = inhibitors of Shiga toxin in Vero cells. Vero cells, Shiga toxin protein synthesis inhibition reporter. actives 9.2% (n = 290,000). AID 2315. inhibition, % at 38.7 µM; in the data active = inhibition mostly above about 28%, no sharp cut-off; inactive = mostly below about 43%; note: 0% is about no effect
Pf growth 48h = inhibits P. falciparum growth in the first generation, 48 h; P. falciparum luciferase growth in erythrocytes, 48 h; Potency, µM (titrated, usually from 28.7 µM), inactives show at the top dose activity change, negative = inhibition, usual class: inhibitors; actives 5.9% (n = 310,000); note: potency is the fitted concentration of half-maximal effect; % is set by controls: 0 for no effect and ±100 for the full control effect
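Here the parasites carry a stable luciferase gene and grow inside erythrocytes in Albumax-based RPMI medium with compound for one erythrocytic cycle. Activity is scored as loss of luminescent signal.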
* marks the source's active call; other numbers are inactive results; i = inactive; u = inconclusive; x = not tested or not shown; + = active, no number; ! = not confirmed by another sample; [ ] = another dose, or the depositor's remark. Unless noted, calls come from the whole dose curve; as a rule, active = well fitted inhibition curve with a large enough effect; inconclusive = small, poorly fitted or top-dose-only effect, or another doubt; inactive = no such curve, though single readings can be large or run the other way.

SMILES	Pf growth 96h	MARV entry inh	Lassa entry inh	Cycloheximide cs	Shiga inhibitor	Pf growth 48h
CC1(C)Cc2c(sc(NC(=S)NC(=O)c3ccccc3)c2C(=O)O)CO1	10%	x	x	2	3	3%
CCCc1cc(=O)[nH]c(Nc2ccc(OCC)cc2)n1	x	7%[46.1 µM]	-15%[46.1 µM]	x	x	x
N/C(=N\OC(=O)c1cccc(Br)c1)c1ccncc1	-1%	-19%[46.1 µM]	19%	35*	83*	8%
Cc1ccc(-n2nc(C)c3c2OC(N)=C(C#N)C3c2ccco2)cc1 (stereo unspecified)	47%	4%	15%	22*	75*	-21%
CN(C)CCCN(C(=O)c1ccc(C(=O)c2ccccc2)cc1)c1nc2cc3c(cc2s1)OCCO3	u	u	u	-3	19	u
CC(C)(C)Nc1c([N+](=O)[O-])c(=O)sc2ccccc12	-17%	7%[46.1 µM]	-2%[46.1 µM]	-8	-13	19%
CCCc1ccc(-c2cc(NC(=O)CSc3nnc(N)s3)n(-c3ccccc3)n2)cc1	39%	u	u	43*	99*	23%
Cc1cc(C)c(C)c(S(=O)(=O)N2CCN(CC(=O)Nc3sccc3C#N)CC2)c1C	u	u	-4%	-4	-1	u
O=C(c1cc(C(=O)N2CCOCC2)c2nc3ccccc3n2c1)c1ccccc1O	u	x	x	19	17	u
CC(=O)c1c(C)[nH]c(C(=O)Nc2nc(-c3ccc(Cl)cc3)cs2)c1C	u	u	u	0	5	u
CCN(CC(=O)Nc1ccccc1OC)C(=O)C1CCC1	0%	u	6%	x	x	2%
Cc1ccc(CN2C(=O)C3CCCN3c3ncccc32)cc1 (stereo unspecified)	u	x	x	-4	-5	-20%[0.00184 µM]
Cc1nn(CC(=O)Nc2c(C)n(C)n(-c3ccccc3)c2=O)c(C)c1[N+](=O)[O-]	u	5%	26%	-5	15	10%
COc1ccc(NC(=O)c2ccc3[nH]c(=O)c(=O)[nH]c3c2)c(OC)c1	10%	x	x	3	-9	18%
CCN1C(C(=O)c2ccccc2)=C(OC(=O)COc2ccc(OC)cc2)c2ccccc2S1(=O)=O	x	26%[46.1 µM]	-6%[46.1 µM]	x	x	x
Cc1ccc(C2c3[nH]c4ccccc4c3CCN2C(=O)CCc2ccccc2)cc1 (stereo unspecified)	x	x	3.2µM*	x	x	x
O=C(Nc1ccccc1Cl)c1sccc1-c1ccccc1	u	u	u	-6	3	u
Cn1cc(Cl)c(C(=O)Nc2nc3ccccc3s2)n1	270%	8.2µM*	u	42*	71*	230%
O=[N+]([O-])c1ccc2c(c1)Cc1cc(F)ccc1-2	x	2%[46.1 µM]	2%[46.1 µM]	x	x	x
Cc1nonc1OCCNCCNc1ccccc1[N+](=O)[O-]	-9%	x	x	-6	2	-10%
CC1C(=O)N2CCCc3cc(NS(=O)(=O)c4ccc(F)cc4)cc1c32 (stereo unspecified)	-9%	2%[46.1 µM]	u	x	x	-3%
Cc1ccc(NC(=O)c2cccc(C(F)(F)F)c2)cc1NC(=O)c1[nH]cnc1C(N)=O	27%	x	x	x	x	31%
CN(Cc1ccccc1)C(=O)c1ccc([N+](=O)[O-])o1	26%	-18%	-8%	19*	42*	9.3µM*
CC(c1ccccc1)N1CC(C(=O)NC2CCCC2)CC1=O (stereo unspecified)	34%	6%	22%	-4	-7	0%
CCCCOc1ccc2ccccc2c1C=O	39%	2%[46.1 µM]	-26%	32*	68	-2%
SMILES	Pf growth 96h	MARV entry inh	Lassa entry inh	Cycloheximide cs	Shiga inhibitor	Pf growth 48h
COc1ccc(CNCC(O)(c2ccc(F)cc2)c2ccc(F)cc2)cc1	u	u	u	24	42	12µM*
O=C(COc1ccc(/C=N/NC(=O)c2cc3ccccc3o2)cc1Cl)Nc1ccccc1	7.4µM*	u	8.9µM*	47*	62*	10µM*
CC(C)(C)C(=O)NC(=S)NNC(=O)c1sc2ccccc2c1Cl	316%	u	u	48*	26	u
O=C(O)CC1=C(Nc2ccccc2)C(=O)N(c2ccccc2)C1c1ccc(Br)cc1 (stereo unspecified)	u	u	-4%	25*	79*	15%
Cc1cccc(CC(=O)Nc2ccc(C(=O)N3CCCCC3)cc2)c1	u	u	10%	14*	20	24%
CC(C)/C(=N/Nc1ccccc1[N+](=O)[O-])c1ccccc1	8.3µM*	u	u	27*	48*	7%
O=C(Oc1ccccc1)c1ccc2nsnc2c1	-3%	13%	-2%	53*	75*	77%
CO/N=C/NC(=O)NOCc1ccc(Cl)cc1Cl	x	0%	16%	-3	-21	12%
N/C(=N\OC(=O)c1ccc2c(c1)OCO2)c1cccc([N+](=O)[O-])c1	111%	u	1%	31*	88	2%
c1ccc(-n2nnc3c(N4CCOCC4)ncnc32)cc1	317%	2.3µM*	5.2µM*	1	15	287%
Cc1cc(C)nc(SCc2nnc(SCC#N)n2-c2cccc(Cl)c2)n1	u	-22%	-28%	11	-12	7.4µM*
CC(C)Cc1nnc(NC(=O)CCC(=O)NC2CCCCCCC2)s1	u	x	x	-2	16	-17%
CCC(C)NC(=O)C1CCN(c2nc(OC)nc(OC)n2)CC1 (stereo unspecified)	u	18%	2%	-1	-9	-13%
Cc1c(/C(O)=C2\C(=O)C(=O)N(CCCN(C)C)C2c2ccccc2)cnn1-c1ccccc1 (stereo unspecified)	386%	4%[46.1 µM]	16%[46.1 µM]	-4	-7	65%[5.75 µM]
Cc1ncc(CN2CCCCC2C(=O)Nc2ccc(Oc3ccccc3)nc2)cn1 (stereo unspecified)	45%	29%	0%	-2	7	-3%
COC(=O)c1ccc(NC(=O)CSc2nnc(COc3ccccc3)n2C)cc1	60%	9%	-3%	0	-2	8.3µM*
O=C(OCc1ccc([N+](=O)[O-])cc1)c1cc(=O)c2ccccc2o1	73%	12%[46.1 µM]	6%	9.7*	26	50%
COc1ccccc1N(C)S(=O)(=O)c1ccc(Cl)c(C(=O)Nc2cccc(C)n2)c1	2.3µM*	u	7%	x	x	2.1µM*
CC(=O)N1c2ccccc2NC2=C(C(=O)CCC2)C1c1cccnc1 (stereo unspecified)	x	-9%[46.1 µM]	0%	-1	28	13%
O=C(O)c1cc(N/N=C/c2cccnc2)ccc1Cl	305%	x	x	63*	133*	159%
CC(=O)c1ccc(NC(=O)OCCN2CCN(Cc3ccccc3)CCC2=O)cc1	x	x	x	20	i	x
CCCNC(=O)c1nc(C)n(-c2cc(Cl)ccc2Cl)n1	-1%	19%[46.1 µM]	8%	1	-2	-30%
COc1cccc(NC(=O)CN(C)C(=O)c2c(C)nn(CC(C)C)c2Cl)c1	u	x	x	x	x	-26%
Cc1nn2cc(-c3ccc(N)cc3)nc2s1	1%	-10%	u	35*	69*	19%
O=C(Cn1ncc2c3ccccc3n(Cc3ccc(Cl)cc3)c2c1=O)NCc1ccccn1	x	-2%[46.1 µM]	3%[46.1 µM]	x	x	x
COc1ccc(S(=O)(=O)N2CCOCC2)cc1NC(=O)c1cc2ccccc2o1	u	-12%[46.1 µM]	-23%	x	x	u
